Screening results as filed in PubChem.
A selection: hits, their analogues and other compounds. The true share with any hit is near 11%.
Autophagy HCS – autophagy modulators in MEF cells, primary screen, imaging, high-content, MEF GFP-LC3. MEF GFP-LC3 puncta imaging; test concentration mostly 10 µM. calls only at 10 µM (by protocol). actives 0.98% (n = 190,000). AID 463193, 2010;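 active = percentage of spot-positive cells more than 3 SD above its plate mean, without a fluorescence outlier flag or 80% toxicity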;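 also: spot-positive cell cutoff set from DMSO-treated cells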
Lmaj promast – Leishmania major promastigote growth inhibition, primary screen; Leishmania major promastigotes, resazurin fluorescence viability; inhibition, % at 10 µM; actives 9% (n = 200,000); in the data active = inhibition above about 50%;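 also: promastigotes grown with compound for 44 hours at 28 °C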
WT yeast gro inh – growth inhibition of WT strain, primary screen, mitochondrial fusion inhibitor project, WT and mutant strains, chemical genetic; inhibition, % at 10 µM; mitochondrial fusion phenotypic screen; actives 2.1% (n = 190,000); in the data active = inhibition above about 58%; tested in S. cerevisiae
Insulin prom inh – inhibitors of insulin promoter-driven GFP, primary screen, imaging, TRM-6 cells (human fetal islet line), eGFP reporter, cell count | reporter expression induced with tamoxifen | inhibition, % at 2 µM | actives 0.9% (n = 130,000) | AID 1273, 2008;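 active = inhibition above the mean plus 3 SD, with well images judged a real hit on visual review, cut at about 60% in these data, passing the limit was not always enough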
Ins promoter up – insulin promoter activators in MIN6 cells, imaging, high-content screening, mouse beta cells. MIN6 insulin promoter-GFP reporter; hits give high values. z-score at 5 µM. actives 0.3% (n = 190,000). AID 1625, 2009;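 active = z-score above 3 at 5 µM with at least 500 cells counted in the well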
Numbers without * were called inactive.

Results for O=C(CSc1nnc2ccccn12)c1ccc(Cl)cc1 ?
Autophagy HCS: inactive; Lmaj promast: -1.5; WT yeast gro inh: 1.7; Insulin prom inh: -80.0

What do the screens show for `Cc1ccc2c(c1)Oc1ccccc1C=C2C(=O)O`?
Autophagy HCS: inactive; Lmaj promast: -3.8; WT yeast gro inh: -6.7; Ins promoter up: -0.35

What do the screens show for `Cc1cccc(C)c1Nc1c(-c2ccsc2)nc2ncccn12`?
Autophagy HCS: inactive; Lmaj promast: 80.2*; WT yeast gro inh: 12.9; Insulin prom inh: -80.6; Ins promoter up: 0.81

Results for Cc1ccc(C2=NN(C(=O)c3cccs3)C(c3ccccc3O)C2)cc1 (stereo unspecified) ?
Autophagy HCS: active; Lmaj promast: 13.4; WT yeast gro inh: 13.7; Ins promoter up: -0.17

What do the screens show for `CCOC(=O)c1cnc2ccccc2c1NCCc1ccc(OC)c(OC)c1`?
Autophagy HCS: inactive; Lmaj promast: 23.5; WT yeast gro inh: 23.5; Insulin prom inh: -2.9; Ins promoter up: -2.16

How did CCOc1ccc(C2c3[nH]c4ccccc4c3CCN2CCCn2cccn2)cc1 (stereo unspecified) do in these assays?
Autophagy HCS: inactive; Lmaj promast: 44.4; WT yeast gro inh: 7.8; Ins promoter up: -0.49

Results for O=C(O)CS(=O)(=O)CC(=O)NCc1cccc(C(F)(F)F)c1 ?
Autophagy HCS: inactive; Lmaj promast: -4.1; WT yeast gro inh: -3.3; Insulin prom inh: 5.9; Ins promoter up: -0.09

What do the screens show for `CCCOc1ccc(-c2nc(C#N)c(NCC3CCCO3)o2)cc1` (stereo unspecified)?
Autophagy HCS: inactive; Lmaj promast: 92.1*; WT yeast gro inh: 7.5; Insulin prom inh: -10.7; Ins promoter up: -0.88

What do the screens show for `O=C(Nc1ccccc1)N1N=CCC1c1ccccc1` (stereo unspecified)?
Autophagy HCS: inactive; Lmaj promast: -1.9; WT yeast gro inh: 6.3; Insulin prom inh: -10.0; Ins promoter up: 0.08

What do the screens show for `CCc1nc(N2CCC(C)CC2)c2oc3ccccc3c2n1`?
Autophagy HCS: inactive; Lmaj promast: 5.8; WT yeast gro inh: 73.4*; Insulin prom inh: 35.5; Ins promoter up: -0.35

How did O=C(c1cc(-c2ccccc2)on1)N1CCN(Cc2ccc3c(c2)OCO3)CC1 do in these assays?
Autophagy HCS: inactive; Lmaj promast: 90.1*; WT yeast gro inh: -16.2; Insulin prom inh: 27.6; Ins promoter up: -0.31

What do the screens show for `O=C(Nc1ncc(S(=O)(=O)c2ccc([N+](=O)[O-])cc2)s1)c1cccc2ccccc12`?
Autophagy HCS: inactive; Lmaj promast: 99.7*; WT yeast gro inh: 6.5; Insulin prom inh: 50.0; Ins promoter up: -0.29

Results for N#C/C(=C\c1ccccc1C(F)(F)F)C(=O)Nc1ccccc1 ?
Autophagy HCS: inactive; Lmaj promast: 1.9; WT yeast gro inh: 17.4; Ins promoter up: -0.13

How did O=C(O)CCC(=O)N1CCN(c2ccc(C(=O)c3ccc(F)cc3)cc2)CC1 do in these assays?
Autophagy HCS: inactive; Lmaj promast: -3.5; WT yeast gro inh: -3.4; Insulin prom inh: -86.4

How did N#C/C(=C\c1cc2c(cc1Br)OCO2)C(=O)NCC1CCCO1 (stereo unspecified) do in these assays?
Ins promoter up: 0.53

What do the screens show for `CCOC(=O)Cn1c(=O)oc2cc(S(=O)(=O)Nc3ccc(N(CC)CC)cc3C)ccc21`?
Autophagy HCS: inactive; Lmaj promast: 4.4; WT yeast gro inh: 8.9; Ins promoter up: -0.29

How did O=[N+]([O-])c1cc(S(=O)(=O)N2CCCC2)ccc1NCCc1ccccc1 do in these assays?
Autophagy HCS: inactive; Lmaj promast: 57.8*; WT yeast gro inh: -21.2; Insulin prom inh: -32.5; Ins promoter up: 0.34

Results for O=C(CCC1N=C2c3ccccc3N=C(SCc3ccccc3Cl)N2C1=O)NCc1ccco1 (stereo unspecified) ?
Autophagy HCS: inactive; Lmaj promast: 15.2; WT yeast gro inh: 8.7; Insulin prom inh: -60.0; Ins promoter up: -0.57

Results for Cc1ccc(NCC(=O)Nc2cccc(S(=O)(=O)N(C)C)c2)c(Cl)c1 ?
Autophagy HCS: inactive; Lmaj promast: 75.5*; WT yeast gro inh: 10.8; Insulin prom inh: 0.0; Ins promoter up: 0.41

Results for CCN(CC)c1ccc(NC(=O)CSc2nc3ccccc3c(=O)n2-c2cc(S(=O)(=O)N(C)C)ccc2C)cc1 ?
Autophagy HCS: inactive; Lmaj promast: 99.4*; WT yeast gro inh: 1.6; Insulin prom inh: 46.0; Ins promoter up: -0.32

Results for Cn1c(CSCc2ccccc2)n[nH]c1=S ?
Autophagy HCS: inactive; Lmaj promast: 39.2; WT yeast gro inh: -8.1; Insulin prom inh: -46.1; Ins promoter up: -0.05

How did Cc1ccccc1Nc1nc(N)nc(CN2CCN(C(=O)c3ccccc3)CC2)n1 do in these assays?
Autophagy HCS: inactive; Lmaj promast: -4.2; WT yeast gro inh: -4.8; Ins promoter up: -0.11

Results for Cc1cc(C(=O)N2CCCC(C(=O)c3cccc(C(F)(F)F)c3)C2)nc(C)n1 (stereo unspecified) ?
Autophagy HCS: inactive; Lmaj promast: -4.7; WT yeast gro inh: -5.6; Insulin prom inh: -70.7; Ins promoter up: -0.04
